Test results: PubChem BioAssay (EPA / NIEHS)
The source holds several records for some structures; these can differ, active in one and inactive in another. Activity calls are given as the source filed them. How the source made its calls: active means hit-call score of the fitted dose curve at least 0.9, where 1 is the maximum; inactive means score below 0.9.

Read-out: Tumor necrosis factor receptor superfamily member 6 (Homo sapiens) (UniProt P25445)
Assay: LTEA_HepaRG_FAS: Life Technologies and Expression Analysis (LTEA) Assay for Fas cell surface death receptor (FAS) using HepaRG (AID 2283447)
Settings: mRNA level, 48 h; actives raise or lower the signal
Procedure: LTEA_HepaRG is a cell based, multiplexed-readout assay that uses HepaRG, a human liver cell line, with measurements taken at 48 hours after chemical dosing on a 96-well plate.LTEA_HepaRG_FAS is one of 102 assay component(s) measured in the LTEA HepaRG cell culture assay. It is a marker of Cell proliferation, survival, death.Data from the assay component LTEA_HepaRG_FAS was analyzed into 1 endpoint. This assay endpoint, LTEA_HepaRG_FAS, was analyzed with bidirectional fitting relative to DMSO as the negative control and baseline of activity. Using a type of inducible reporter, measures of mRNA induction for gain or loss-of-signal activity can be used to understand regulation of transcription factor activity. To generalize the intended target to other relatable targets, this assay endpoint is annotated to the cytokine receptor intended target family, where the subfamily is TNF receptor.
A total of 1060 chemcials from the ToxCast library were tested in eight-point concentration-response experiments. Cell culture and cytotoxicity assays were conducted at Thermo Fisher Scientific's Custom Services facility (Madison, WI). A single lot of human HepaRG cells (Thermo Fisher Scientific, Frederick, MD) was used for the cell culture experiments. 96-well format collagen type I coated plates of human HepaRG cells were prepared using established methods. Briefly, cryopreserved HepaRG cells were thawed, plated at a density of approximately 100,000 cells/well in HepaRG Thaw, Plate, and General Purpose media (HPRG770, Thermo Fisher Scientific), and incubated for 48 hours. 0.5% DMSO was selected as vehicle control to balance the requisite need of DMSO in HepaRG cultures to maintain differentiation (for example, baseline metabolism, proportions of hepatocytes vs. cholangiocytes), while enabling further hepatic receptor pathway activation (for example, PXR and CAR) in response to chemical exposure. 48 hours after plating, the culture medium was replaced with HepaRG Serum-Free Incudtion Media. Cells were exposed to each test chemical in duplicate and maintained in CO2 incubators for another 48 hours. Chemical plates were thawed to room temperature and 200x concentrations of treatment groups were prepared. 8-point conentration-reponse curves were made with the highest exposure at 100 uM, followed by half-log dilutions, all in 0.5% DMSO. Each test plate contained variouse controls, induction positive controls (1mM phenobarbital), cytotoxicity positive controls ([…] aflatoxin B1), vehicle controls (0.5% DMSO), and total lysis controls (0.5% DMSO). Cell morphology images were taken using an Essen IncuCyte FLR automated microscope, with six 96-well plates imaged in about 24 minutes. Images were captured and exported and JPEG files. Spent culture media was transfered to black-well plates for the LDH assay, and remaining media was sorted at -80 C for later use. Cells were treated with RLT buffer and frozen until shipped for gene expression analysis. Total RNA was isolated from the cell suspension in 75 uL of Buffer RLT (Qiagen, Germantown, MD 20874) by Quintiles/Expression Analysis (Durham, NC) using a custom isolation procedure. Total RNA from each plate well was transferred to a preamplification plate. Fluidigm's 96.96 Dynamic ArrayTM (Fluidigm, Amsterdam, the Netherlands) technology was used for gene expression analyses by quantitative reverse transcription polymerase chain reaction (qRT-PCR, performed by Quintiles/Expression Analysis, Durham, NC)89. Standard TaqManTM Assays (Applied Biosystems/ThermoFisher Scientific, Foster City, CA) were used to assess the expression of 93 genes selected based on their selectivity and sensitivity to important hepatic receptors known to be modulated by environmental chemicals; importance in human hepatocyte functionality; and hepatotoxicity. […]

Row | Compound | outcome | AC50
1 | CCOC(=O)COc1cc(-n2ncc(C(F)(F)F)c(C)c2=O)c(F)cc1Cl | inactive | 
2 | O=C(c1ccccc1)C1CCCCC1 | inactive | 
3 | O=C(O)C1(C(=O)Nc2ccc(Cl)cc2Cl)CC1 | inactive | 
4 | O=C(O)c1ccccc1 | inactive | 
5 | CC(C)CCCCCCc1ccc(O)cc1 | inactive | 
6 | c1ccc(Nc2ccccc2)cc1 | inactive | 
7 | Cc1nn(C)c(Oc2ccccc2)c1C=NOCc1ccc(C(=O)OC(C)(C)C)cc1 |  | 8.31 µM (active)
8 | CCCCCOC(=O)COc1cc(N2C(=O)C3=C(CCCC3)C2=O)c(F)cc1Cl | inactive | 
9 | CCOC(=O)c1ccc(O)cc1 | inactive | 
10 | CC(=O)S[C@@H]1CC2=CC(=O)CC[C@]2(C)[C@H]2CC[C@@]3(C)[C@@H](CC[C@@]34CCC(=O)O4)[C@H]12 | inactive | 
11 | CCCCOCCOCCOCc1cc2c(cc1CCC)OCO2 | inactive | 
12 | COC(=O)CSc1cc(N=c2sc(=O)n3n2CCCC3)c(F)cc1Cl | inactive | 
13 | CC(C)(C)[C@@H](O)[C@@H](Cc1ccc(Cl)cc1)n1cncn1 | inactive | 
14 | CCCCC(CC)COC(=O)c1ccccc1C(=O)O (stereo not given) | inactive | 
15 | CCCCOC(=O)[C@@H](C)Oc1ccc(Oc2ccc(C(F)(F)F)cn2)cc1 | inactive | 
16 | C#CCOC(=O)[C@@H](C)Oc1ccc(Oc2ncc(Cl)cc2F)cc1 | inactive | 
17 | CSC(=O)c1cccc2nnsc12 | inactive | 
18 | COC(=O)c1ccc(I)cc1S(=O)(=O)NC(=O)Nc1nc(C)nc(OC)n1 | inactive | 
19 | CC1(C)C(C=C(Cl)Cl)C1C(=O)OCc1cccc(Oc2ccccc2)c1 (stereo not given) | inactive | 
20 | C=CCOC(Cn1ccnc1)c1ccc(Cl)cc1Cl (stereo not given) |  | 68.9 µM (active)

Row | Compound | outcome | AC50
21 | O=C(c1ccc(O)cc1O)c1ccc(O)cc1O | inactive | 
22 | S=C([S-])NCCNC(=S)[S-].[Mn+2] |  | 5.41 µM (active)
23 | OB(O)O | inactive | 
24 | O=C(Nc1ccc([N+](=O)[O-])cc1Cl)c1cc(Cl)ccc1O |  | 3.08 µM (active)
25 | CCCCC(CC)CN1C(=O)C2C3C=CC(C3)C2C1=O (stereo not given) | inactive | 
26 | CCCCOC(=O)C(C)Oc1ccc(Oc2ccc(C(F)(F)F)cn2)cc1 (stereo not given) | inactive | 
27 | S=C(S)NCCNC(=S)S.[Mn+2].[S-]C([S-])=NCCN=C([S-])[S-].[Zn+2] | inactive | 1.63 µM (active)
28 | C#C[C@]1(O)CC[C@H]2[C@@H]3CCC4=CC(=O)CC[C@@H]4[C@H]3CC[C@@]21CC | inactive | 
29 | CCCN(CCC)c1c([N+](=O)[O-])cc(C(F)(F)F)c(N)c1[N+](=O)[O-] | inactive | 
30 | CCCOC(=O)NCCCN(C)C | inactive | 
31 | N[C@@H](Cc1cc(I)c(Oc2ccc(O)c(I)c2)c(I)c1)C(=O)O | inactive | 
32 | C[C@]12CC[C@@H]3c4ccc(O)cc4C[C@@H](CCCCCCCCCS(=O)CCCC(F)(F)C(F)(F)F)[C@H]3[C@@H]1CC[C@@H]2O (stereo not given in full) |  | 0.0482 µM (active)
33 | CCCOC(=O)c1ccc(C(=O)OCCC)nc1 | inactive | 
34 | CCCCCCC(C)OC(=O)COc1nc(F)c(Cl)c(N)c1Cl (stereo not given) | inactive | 
35 | N#CSCSc1nc2ccccc2s1 | inactive | 
36 | CCOC(=O)C(C)Oc1ccc(Oc2nc3ccc(Cl)cc3o2)cc1 (stereo not given) | inactive | 
37 | Oc1ccc(C(c2ccc(O)cc2)C(Cl)(Cl)Cl)cc1 | inactive | 
38 | CCCN(CCC)C(=O)SCC | inactive | 
39 | C[C@]12C[C@H](O)[C@H]3[C@@H](CCC4=CC(=O)CC[C@@]43C)[C@@H]1CC[C@@H]2C(=O)CO | inactive | 
